Experimental findings from PubChem BioAssay AID588497 (NMMLSC, 2011) are described below.

The campaign covered roughly 360,000 compounds. About 780 (0.22%) were called active. Not shown: some 4% with an inconclusive outcome. The sample as a whole holds a higher share of actives than the screen did. Values without a mark were called inactive. Cut-off read from the data, not from the text of the source: active = inhibition above about 35% (passing the limit was not always enough); inconclusive = no clear call, values can overlap the other calls.

Broadly, the inhibition is the relative decrease from the control value, in per cent.

The assay relates to Botulinum neurotoxin type F light chain protease (Clostridium botulinum). In words: BoNT/F light chain protease inhibitors, primary screen, biochemical, flow cytometry, MLPCN library (AID 588497). Note: plate controls were buffer without enzyme for full effect and enzyme alone for no effect. To be noted: Multiplex microsphere protease cleavage assay, at 10 µM, stronger effect = higher value. (A flow cytometer gives signals particle by particle.)
For `NC(Cc1ccccc1)c1csc(Nc2cc(Oc3ccccc3)ncn2)n1` (stereo not drawn), the inhibition was -21.7%.
Under `COc1cc2cc(CN(CCN3CCCC3)C(=O)Nc3ccccc3Cl)c(=O)[nH]c2cc1OC` stands 56.9% (active).
The value for `O=C(NC(c1ccc(Cl)cc1)c1cnccn1)C1CCN(Cc2ccc(Cl)cc2)CC1` (stereo not drawn) was -2.2%; that for `CCN(CC)C(=O)CN(c1cccc(OC)c1)S(=O)(=O)c1ccc(C)cc1` was -9.7%.
The value for `O=C(Nc1ccc(-c2nnc(-c3ccccc3)o2)cc1)C1CCCO1` (stereo not drawn) was -1.7%; that for `O=S1(=O)N=C(N(CCO)/N=C/c2ccccc2F)c2ccccc21` was 74.7% (active).
`CC(C)Oc1cc(F)ccc1-c1cc(C(=O)Nc2cccc(Cl)c2)[nH]n1`: the inhibition was -7.1%.
The value for `Cc1cc(=O)n(C)c(=O)n1CCCNc1ccccc1` was 6.9%.
Take `COc1ccc(CC(N)c2csc(NC(=O)Nc3ccc(C(C)C)cc3)n2)cc1` (stereo not drawn): the inhibition was -11.1%.
The value for `CCCCc1c(-c2ccc(Br)cc2)ncn1CCc1ccccc1OC` was -3.2%.
Under `COc1ccccc1CNC(=O)[C@@H]1CCCN1C(=O)[C@@H]1Cc2ccccc2CN1C(=O)OC(C)(C)C` stands -3.1%.
The value for `COc1cc(N2CCCC2)c(OC)cc1/C=C(/C#N)c1cccc(Br)c1` was 169% (active); that for `CC1(C)CC(=O)C=C(N2CCOCC2)C1` was -0.6%.
For `COc1cncc(-c2cnc3sc(NCCc4ccccn4)nn23)c1`, the inhibition was -4.1%.
The value for `OC(c1ccccc1)c1nc(/C=C/c2ccc(C(F)(F)F)cc2)cs1` (stereo not drawn) was -10.4%; that for `C[C@H]([C@@H](O)[C@@H](O)[C@@H](C)C(C)(C)C)[C@H]1CC[C@H]2C3CC[C@H]4C[C@H](OS(=O)(=O)O)[C@@H](OS(=O)(=O)O)C[C@]4(C)[C@H]3CC[C@]12C` (stereo partly drawn) was 7.2%.
Regarding `Cc1ccc(NS(=O)(=O)c2cc3c(cc2Br)NC(=O)CO3)cc1C`, the inhibition was 0.3%.
For `CCC(C)(C(=O)NC1CCCCC1)N(C)C(=O)c1ccc2c(c1)OCO2` (stereo not drawn), the inhibition is 4%.
With `CC(=O)Nc1cc(-c2ccccc2N(C)C)cn2c(-c3ccc(F)c(Cl)c3)cnc12`, the inhibition is -0.7%.
Under `Cc1c(NC(=O)c2coc(=O)c(Br)c2)c(=O)n(-c2ccccc2)n1C` stands 0.1%.
On to `CC(=O)c1cccc(-c2cnc3c(NC=O)cc(-c4ccccc4Oc4ccccc4)cn23)c1`, for which the inhibition was -5.9%.
The value for `CCCCCCCCN1C(=O)[C@H](CC(=O)NCc2cccc3ccccc23)C[C@@]2(C(=O)OC)CCCCC=C12` was -5.2%; that for `COC(=O)[C@]12CCCCC=C1N(CCC1=CCCCC1)C(=O)[C@H](CC(=O)NCC1CCCCC1)C2` was 5.5%.
In the case of `Cc1ccc2nc(-c3ccco3)c(Cc3cccc(Cl)c3)n2c1`, the inhibition was 0%.
On to `CC(=O)Nc1cccc(-c2ccnc3c2CC(C)(C(=O)NCc2ccccc2)O3)c1` (stereo not drawn), for which the inhibition is -1.6%.
The value for `COc1cccc(NC(=O)N2C3CCCC2CC(NC(C)=O)C3)c1` (stereo not drawn) was 28.5%.
Under `Cc1cc(O)c(C(=O)/C=C/c2c(F)c(F)c(F)c(F)c2F)c(=O)o1` stands 39.9% (active).
Under `CC(C)(C)CC(=O)Nc1nc(C(N)Cc2ccc(C(F)(F)F)cc2)cs1` (stereo not drawn) stands -15.5%.
For `CC(C)Cc1nnc(NC(=O)CN2C(=O)NC3(CCCCC3)C2=O)s1`, the inhibition was 7.7%.
Under `Fc1cccc(Cc2c(-c3cccc(Cl)c3)nc3ccc(Br)cn23)c1` stands 12.2%; under `O=C(C[n+]1cc(Br)cc2ccccc21)c1ccc(F)cc1`, 41.8% (active); under `O=C(NCCN1CCOCC1)c1ccccc1N1C(=O)[C@@H]2Cc3c([nH]c4ccccc34)C(c3cccc(Cl)c3)N2C1=O` (stereo partly drawn), -6.1%.
Under `Cc1nn(C)c(C)c1Sc1ccccc1N` stands -4.3%; under `COC(=O)CNc1nc(Cl)nc(N2CCC(C)CC2)n1`, -7.3%.
Take `CCN1CCN(C(C(=O)NC2CCCC2)c2cc3c(cc2[N+](=O)[O-])OCO3)CC1` (stereo not drawn): the inhibition was 35.9% (active).
The value for `COC(=O)C[n+]1cccc2ccccc21` was 10%.
Under `CC(C)C[C@H]1CNC(=O)C(=O)N1C[C@H]1CCCN1C[C@H](Cc1ccc(O)cc1)N1C[C@H](CC(C)C)N(CC2CCCCCC2)C(=O)C1=O` stands -9.5%.
Consider `COc1ccc(CC(N)c2csc(NC(=O)Cc3ccccc3)n2)cc1` (stereo not drawn), for which the inhibition was -9.3%.
Under `O=C(O)c1cc(S(=O)(=O)NC2CCCc3ccccc32)ccc1O` (stereo not drawn) stands 49% (active); under `Cc1nc2c(OCc3cccc(Cl)c3)cccn2c1N(C)CC1CC1`, -6.3%; under `CSCCC(c1nnnn1Cc1ccccc1)N1CCN(C/C=C/c2ccccc2)CC1` (stereo not drawn), -9.9%.
Under `CCCCC(=O)N(C)c1c(CC)nc2c(OCc3ccc(Cl)cc3Cl)cccn12` stands -1.2%; under `CCCNC(=O)c1cc2c(c(-c3cccc(-c4ccc(C#N)cc4)c3)n1)[C@@H](CCO)N(C(=O)CC)C2`, -8.6%; under `CC1Cc2ccccc2N1C1=CC(=O)CC(C)(C)C1` (stereo not drawn), -1.7%.
Under `CN1CCN(c2ccc(NC(=O)c3ccccc3)cc2)CC1` stands 38.8% (active); under `Cc1cc(C)n2nc(C(=O)N3CCN(Cc4ccc5c(c4)OCO5)CC3)nc2n1`, -11.5%.
For the compound `COc1ccc(CCN(Cc2cc3cccc(C)c3[nH]c2=O)C(=O)N2CCCC2)cc1OC`, the inhibition is -19.1%.
The value for `OC(c1ccccc1)(c1ccccc1)C1CCN(CCCOc2ccccc2)CC1` was 0.4%; that for `CC=CCn1c(SCCCc2ccccc2)nc2c1c(=O)[nH]c(=O)n2C` was -3.4%.
The value for `Cc1c(NC(=O)c2cccnc2)c(=O)n(-c2ccccc2)n1C` was 58.9% (active); that for `CCCCC[C@H](C)N1C[C@@H](COCc2ccccc2)Oc2cc(N3CC[C@@H](N(C)C)C3)ccc2S1(=O)=O` was -14%; that for `COc1ccc(-c2cc3nc(NCCOc4ccccc4)ccn3n2)cc1` was -7%.
Under `COc1ccccc1CNC(=O)C1Cc2ccccc2C(=O)O1` (stereo not drawn) stands 40.9% (active); under `NC(Cc1ccc(F)cc1)c1csc(Nc2nncc3ccccc23)n1` (stereo not drawn), -21.6%; under `O=C(COC(=O)c1ccccc1)Nc1ccc(Cl)cc1C(=O)c1ccccc1`, -15.4%.
As for `CCOC(=O)C1=CCC2C(=O)N(Cc3ccccc3)C(=O)C12` (stereo not drawn), the inhibition was 7.8%.
As to `O=C(NCCc1c[nH]c2ccccc12)C1CCN(Cc2ccc(Br)cc2)CC1`, the inhibition was -27.7%.
As for `COc1ccccc1NC(=O)C1CCCN(c2cc(C)nc3ncnn23)C1` (stereo not drawn), the inhibition is 4.8%.
